Experimental data: PubChem BioAssay
Values joined by “and” are separate entries in the source; they are usually repeats but may differ in a detail not shown here. Equal values may be shown once. Active and inactive are the calls of the source.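 Rule for the calls, unless noted: active = normalized viability below 100% at a tested concentration; inactive = the rest.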

What was measured:
[1] = Wnt pathway potentiators raising nuclear beta-catenin – imaging, WNT3A-conditioned medium, mouse C2C12, NPC library, primary screen (AID 1117326; in the data active = nuclear beta-catenin stimulation mostly above about 4.2%, no sharp cut-off; inactive = mostly below about 10%); conditions: stronger effect = higher value
[2] = stimulators of insulin release from INS-1E, primary screen, cell-based, 5 mM glucose, NPC library (AID 1117329;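 active = compound raises insulin release from rat beta cells at 5 mM glucose, no numeric limit stated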); conditions: rat INS-1E insulin secretion, at 10 µM, stronger effect = higher value
[3] = growth inhibition of GSK3B-pretreated HCT116 cells – cell-based, CellTiter-Glo, 0.2 to 20 µM (AID 1117336;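 active = compounds lowering colon cancer cell viability after pretreatment blocking the GSK3B kinase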); conditions: HCT116 viability after GSK3B inhibitor, at 20 µM, stronger effect = higher value
[4] = inhibition of endothelial tube formation, primary screen, imaging, VEGF stimulated, CD31 staining, tube area, NPC library (AID 1117340;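 active = compound that reduces growth-factor-driven endothelial tube area in a mixed cell culture, no cutoff stated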); conditions: VEGF-stimulated ADSC/ECFC co-culture, at 10 µM, stronger effect = higher value
[5] = GLP1 release stimulators, primary, NCI-H716, NPC library (AID 1117341;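 active = compound raises GLP1 secretion from the human gut endocrine cells, with no numeric limit stated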); conditions: NCI-H716 cells, at 10 µM, stronger effect = higher value
[6] = HCT116 colon cancer cell growth inhibition, primary screen, CellTiter-Glo luminescence, NPC library (AID 1117342;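 active = compounds that lower survival of HCT116 colon cancer cells in the luminescence readout, no numeric limit stated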); conditions: at 20 µM (top of the series)
[7] = reduced SW480 viability measured with CellTiter-Glo, NPC library, primary (AID 1117343;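 active = compounds that lower viability of the colon cancer cells in the luminescence readout, with no numeric limit stated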); conditions: CellTiter-Glo luminescence; at 20 µM (top of the series)
[8] = NPC library primary testing for decreased DLD-1 cell viability via CellTiter-Glo (AID 1117346;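 active = compounds that lower survival of DLD-1 colon cancer cells in the luminescence readout, no cutoff given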); conditions: DLD-1 viability, CellTiter-Glo luminescence; at 20 µM (top of the series)
[9] = biological target: 6-phosphogluconate dehydrogenase, decarboxylating (Homo sapiens) (UniProt P52209); assay: inhibition of human phosphogluconate dehydrogenase – biochemical, recombinant enzyme, NADPH absorbance, primary screen (AID 1159550;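 active = at least 20% inhibition of 6-phosphogluconate dehydrogenase activity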); conditions: recombinant 6PGD, NADPH absorbance 341 nm; at 10 µM; stronger effect = higher value
[10] = EMT-state selective cytotoxicity in co-culture – imaging, PC-3E GFP, TEM4-18 mCherry, primary screen (AID 1345086;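 active = compounds killing one labelled cell type while sparing the other, by normalised counts and ratio limits, not self-fluorescent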;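 for all read-outs here: cells exposed to compound for 72 h before imaging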;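 for red/green cell ratio (normalised): normalised mesenchymal count divided by normalised epithelial count so high means epithelial killing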); conditions: PC-3E GFP / TEM4-18 mCherry co-culture, imaging cell counts, at 1 µM; for red/green cell ratio (normalised): actives lie on both sides, counts scaled to control wells, 1 = unselective
[11] = MELAS cybrid and Rieske KO viability enhancers – cell-based, MELAS cybrids, Rieske KO mouse fibroblasts, CellTiter-Glo, primary screen (AID 1508586;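 active = mean z-score across replicates of 1.96 or higher in either the MELAS or the Rieske mutant cell line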;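 note: z relative to plate mean and SD of compound and empty wells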); conditions: low glucose
[12] = drug combination growth inhibition, ovarian cancer – cell-based, oncology-focused library, rucaparib conditional, profiling panel (AID 1508598); conditions: patient-derived ovarian cancer cells, CellTiter-Glo viability, 144 h, stronger effect = lower value
[13] = biological target: NAD(+) hydrolase SARM1 (Homo sapiens) (UniProt Q6SZW1); assay: blocking NAD cleavage by SARM1 SAM-TIR – cell lysate, NAD-Glo luminescence (AID 1508614;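 active = compound whose remaining NAD level is above about 45 nM, limit read from the data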;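 note: higher remaining NAD means stronger inhibition of SARM1 NADase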); conditions: SAM-TIR HEK293T lysate NADase, at 1 µM, stronger effect = higher value
F380Y = assay: BK channel mutant inhibitors and activators – cell-based, U2OS BacMam, thallium flux, beta subunits, selectivity assay, profiling panel (AID 1259406;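 active = thallium flux through the channel raised or lowered by more than 3 SD from vehicle-only wells, actives on both sides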;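 note: initial slope of Thallos dye fluorescence rise after thallium is added; log ratio against the mean of 0.3% DMSO vehicle wells on the same plate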); conditions: U2OS BacMam BK variants, at 30 µM
F380Y/beta1 = assay: as above; conditions: U2OS BacMam BK variants, at 30 µM
F380Y/beta2Delta = assay: as above; conditions: U2OS BacMam BK variants, at 30 µM
F380Y/beta4 = assay: as above; conditions: U2OS BacMam BK variants, at 30 µM
[14] = biological target: Calcium-activated potassium channel subunit alpha-1 (Homo sapiens) + Leucine-rich repeat-containing protein 26 (Homo sapiens) (UniProt Q12791+Q2I0M4); assay: as above; conditions: U2OS BacMam BK variants, F380Y/Slo1WT/gamma1, at 30 µM
R275C = assay: as above; conditions: U2OS BacMam BK variants, at 30 µM
[15] = measured here: epithelial PC-3E GFP cell survival
[16] = measured here: mesenchymal TEM4-18 mCherry cell survival
[17] = MELAS cybrid survival, CellTiter-Glo 48 h, stronger effect = higher value
[18] = Rieske KO mouse fibroblast survival, CellTiter-Glo 72 h

Sequence of NAD(+) hydrolase SARM1 (Homo sapiens) (Q6SZW1 whole entry, looked up): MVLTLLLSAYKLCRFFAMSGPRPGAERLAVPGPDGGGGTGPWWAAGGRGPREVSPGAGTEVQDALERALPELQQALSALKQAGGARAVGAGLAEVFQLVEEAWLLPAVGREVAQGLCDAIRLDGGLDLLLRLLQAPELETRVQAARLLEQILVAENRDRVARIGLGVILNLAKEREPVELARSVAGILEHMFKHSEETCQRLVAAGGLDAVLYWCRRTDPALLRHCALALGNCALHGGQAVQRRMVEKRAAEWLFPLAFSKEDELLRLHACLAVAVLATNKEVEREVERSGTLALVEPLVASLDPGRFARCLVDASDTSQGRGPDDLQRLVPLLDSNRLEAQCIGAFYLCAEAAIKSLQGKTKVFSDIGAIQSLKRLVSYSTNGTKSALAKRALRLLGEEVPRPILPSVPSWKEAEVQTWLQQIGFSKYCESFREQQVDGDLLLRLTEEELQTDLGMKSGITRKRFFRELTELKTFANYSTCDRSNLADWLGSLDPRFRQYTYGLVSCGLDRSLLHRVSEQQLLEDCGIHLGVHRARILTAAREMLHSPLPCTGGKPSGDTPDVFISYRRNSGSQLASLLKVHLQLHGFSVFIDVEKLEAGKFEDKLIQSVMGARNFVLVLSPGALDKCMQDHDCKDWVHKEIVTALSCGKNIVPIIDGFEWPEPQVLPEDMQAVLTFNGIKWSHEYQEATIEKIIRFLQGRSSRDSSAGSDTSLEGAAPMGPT
Sequence of Calcium-activated potassium channel subunit alpha-1 (Homo sapiens) + Leucine-rich repeat-containing protein 26 (Homo sapiens) (Q2I0M4 whole entry, looked up, one chain of several): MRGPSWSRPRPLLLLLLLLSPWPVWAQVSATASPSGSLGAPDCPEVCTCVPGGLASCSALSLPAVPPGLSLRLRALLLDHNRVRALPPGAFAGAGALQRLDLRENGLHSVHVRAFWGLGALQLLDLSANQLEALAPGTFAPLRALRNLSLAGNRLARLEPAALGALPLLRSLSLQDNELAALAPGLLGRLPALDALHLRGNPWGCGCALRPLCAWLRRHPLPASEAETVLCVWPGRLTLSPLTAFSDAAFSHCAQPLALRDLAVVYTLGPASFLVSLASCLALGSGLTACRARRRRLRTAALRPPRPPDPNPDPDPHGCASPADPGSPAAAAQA
Sequence of 6-phosphogluconate dehydrogenase, decarboxylating (Homo sapiens) (P52209 whole entry, looked up): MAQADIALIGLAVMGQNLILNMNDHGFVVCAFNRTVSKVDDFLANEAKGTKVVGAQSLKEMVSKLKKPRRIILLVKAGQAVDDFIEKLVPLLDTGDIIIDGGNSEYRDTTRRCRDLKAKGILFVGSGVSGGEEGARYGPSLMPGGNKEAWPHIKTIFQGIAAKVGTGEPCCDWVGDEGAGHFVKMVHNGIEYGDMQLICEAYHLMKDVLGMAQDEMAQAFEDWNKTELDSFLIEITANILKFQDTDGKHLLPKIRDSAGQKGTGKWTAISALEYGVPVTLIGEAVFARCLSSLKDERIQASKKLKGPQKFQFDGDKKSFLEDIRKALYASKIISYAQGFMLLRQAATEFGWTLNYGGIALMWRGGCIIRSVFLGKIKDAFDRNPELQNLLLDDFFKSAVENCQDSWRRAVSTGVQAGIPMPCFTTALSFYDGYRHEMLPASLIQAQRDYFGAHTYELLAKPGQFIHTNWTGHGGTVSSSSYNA

Cc1ccc(-c2cc(C(F)(F)F)nn2-c2ccc(S(N)(=O)=O)cc2)cc1
1.08: normalised cell number [10, 15]
inactive: nuclear beta-catenin stimulation ([1]; at 10 µM) 8.6% | insulin secretion stimulation [2] -0.6% | viability decrease [3] -9.9% | tube area decrease [4] 1.2% | GLP1 secretion stimulation [5] 0.7% | inhibition of viability [6] 49% | inhibition [9] 13.7% | red/green cell ratio (normalised) [10] 1.22 | z-score [11, 17] -0.312 and 1.24 and 1.08 | viability ([12]; at 0.000305 µM, OCI-C5x cells, with rucaparib 10 µM, 100% = cells with rucaparib alone) 113% | viability ([12]; at 0.000305 µM, OCI-C5x cells, without rucaparib) 107% | viability ([12]; at 0.00122 µM, OCI-C5x cells, with rucaparib 10 µM, 100% = cells with rucaparib alone) 104% | viability ([12]; at 0.00122 µM, OCI-C5x cells, without rucaparib) 111% | viability ([12]; at 0.00488 µM, OCI-C5x cells, with rucaparib 10 µM, 100% = cells with rucaparib alone) 118% | viability ([12]; at 0.00488 µM, OCI-C5x cells, without rucaparib) 107% | viability ([12]; at 0.0195 µM, OCI-C5x cells, with rucaparib 10 µM, 100% = cells with rucaparib alone) 115% | viability ([12]; at 0.0195 µM, OCI-C5x cells, without rucaparib) 120% | viability ([12]; at 0.0781 µM, OCI-C5x cells, with rucaparib 10 µM, 100% = cells with rucaparib alone) 114% | viability ([12]; at 0.0781 µM, OCI-C5x cells, without rucaparib) 117% | viability ([12]; at 0.313 µM, OCI-C5x cells, with rucaparib 10 µM, 100% = cells with rucaparib alone) 117% | viability ([12]; at 0.313 µM, OCI-C5x cells, without rucaparib) 110% | viability ([12]; at 1.25 µM, OCI-C5x cells, with rucaparib 10 µM, 100% = cells with rucaparib alone) 113% | viability ([12]; at 1.25 µM, OCI-C5x cells, without rucaparib) 124% | viability ([12]; at 1.25 µM, OCI-P5x cells, with rucaparib 20 µM, 100% = cells with rucaparib alone) 109% | viability ([12]; at 1.25 µM, OCI-P5x cells, without rucaparib) 105% | viability ([12]; at 5 µM, OCI-C5x cells, with rucaparib 10 µM, 100% = cells with rucaparib alone) 122% | viability ([12]; at 5 µM, OCI-C5x cells, without rucaparib) 131% | viability ([12]; at 5 µM, OCI-P5x cells, with rucaparib 20 µM, 100% = cells with rucaparib alone) 109% | viability ([12]; at 5 µM, OCI-P5x cells, without rucaparib) 105% | remaining NAD [13] 10 nM | log fold change Tl+ flux (F380Y) 0.057 | log fold change Tl+ flux (F380Y/beta1) -0.0387 | log fold change Tl+ flux (F380Y/beta2Delta) -0.0192 | log fold change Tl+ flux (F380Y/beta4) 0.0167 | log fold change Tl+ flux [14] -0.0327 | log fold change Tl+ flux (R275C) -0.00943
1.32: normalised cell number [10, 16]
0.5%: nuclear beta-catenin stimulation ([1]; stimulation, at 2 µM)
active: viability decrease (inhibition) [7] 66.6% | viability decrease (inhibition) [8] 50.1% | viability ([12]; at 0.000305 µM, OCI-P5x cells, with rucaparib 20 µM, 100% = cells with rucaparib alone) 84.7% | viability ([12]; at 0.000305 µM, OCI-P5x cells, without rucaparib) 92.4% | viability ([12]; at 0.00122 µM, OCI-P5x cells, with rucaparib 20 µM, 100% = cells with rucaparib alone) 91.7% | viability ([12]; at 0.00122 µM, OCI-P5x cells, without rucaparib) 91.9% | viability ([12]; at 0.00488 µM, OCI-P5x cells, with rucaparib 20 µM, 100% = cells with rucaparib alone) 93.8% | viability ([12]; at 0.00488 µM, OCI-P5x cells, without rucaparib) 94% | viability ([12]; at 0.0195 µM, OCI-P5x cells, with rucaparib 20 µM, 100% = cells with rucaparib alone) 96.2% | viability ([12]; at 0.0195 µM, OCI-P5x cells, without rucaparib) 88.2% | viability ([12]; at 0.0781 µM, OCI-P5x cells, with rucaparib 20 µM, 100% = cells with rucaparib alone) 96.7% | viability ([12]; at 0.0781 µM, OCI-P5x cells, without rucaparib) 94.3% | viability ([12]; at 0.313 µM, OCI-P5x cells, with rucaparib 20 µM, 100% = cells with rucaparib alone) 66.1% | viability ([12]; at 0.313 µM, OCI-P5x cells, without rucaparib) 56.6%
1.13 and 1.16 and 1.29: z-score [11, 18]

NS(=O)(=O)c1cc2c(cc1Cl)NC=NS2(=O)=O
0.39: normalised cell number [10, 15]
0.72 and -0.309: z-score [11, 18]
3%: nuclear beta-catenin stimulation ([1]; stimulation, at 2 µM)
0.45: normalised cell number [10, 16]
inactive: nuclear beta-catenin stimulation ([1]; at 10 µM) -0.3% | insulin secretion stimulation [2] -0.7% | viability decrease [3] -4.3% | tube area decrease [4] 3.2% | GLP1 secretion stimulation [5] 1.5% | inhibition of viability [6] -1.55% | viability decrease (inhibition) [7] 5.5% | viability decrease (inhibition) [8] -6.2% | inhibition [9] 11.5% | red/green cell ratio (normalised) [10] 1.16 | z-score [11, 17] -0.0786 and 0.00114 | remaining NAD [13] 10 nM | log fold change Tl+ flux (F380Y) 0.0512 | log fold change Tl+ flux (F380Y/beta1) 0.0165 | log fold change Tl+ flux (F380Y/beta2Delta) -0.00499 | log fold change Tl+ flux (F380Y/beta4) -2.4e-05 | log fold change Tl+ flux [14] 0.00339 | log fold change Tl+ flux (R275C) 0.0234
